Measurements from PubChem BioAssay (NCATS).
Inconclusive results are not listed. The source made the active and inactive calls. Unless noted, calls follow the shape of the dose curve; as a rule, active = well fitted curve in the direction sought with a large enough effect; inconclusive = small, poorly fitted or top-dose-only effect, or another doubt; inactive = no such curve, though single readings can be large; an effect the other way counts as inactive or inconclusive.

Legend:
[1] = Stat Signaling Pathway (AID 446; active = well fitted curve in either direction with a large enough effect, not every such curve was filed as active;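 also: ME-180 cervical cancer cells given 40 pM IL-6 alongside compound; SIE-controlled beta-lactamase reporter measured as 460/530 nm FRET emission ratio; % is scaled to controls: 0 for no effect and ±100 for the full control effect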)
Outline: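 IL-6/STAT signaling read in ME-180 cells via an SIE beta-lactamase reporter. Stimulus was 40 pM IL-6 (its AC50) for 5 hrs, so both activation and inhibition register.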

[2] = target: Mitogen-activated protein kinase 10 (Mus musculus) (UniProt Q61831); assay: JNK3 AlphaScreen Assay (AID 530; active = well fitted curve in either direction with a large enough effect, not every such curve was filed as active;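 also: kinase came from lysate of stimulated human HepG2 cells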; also: potency is read from the fitted curve at half-maximal effect;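 as to activity change, negative = inhibition: signal reports phosphorylation of biotinylated GST-cJun 1-79 at Ser73 with 10 µM ATP; % is scaled to controls: 0 for no effect and ±100 for the full control effect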)
Outline: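 Compound titrations were preincubated 15 minutes at room temperature with substrate, antibody and pre-activated JNK3-containing HepG2 lysate. Reactions were started with 10 uM ATP and stopped with EDTA-containing bead buffer for AlphaScreen detection.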

[3] = target: 3',5'-cyclic-AMP phosphodiesterase 4B (Homo sapiens) (UniProt Q07343); assay: qHTS Assay for Inhibitors of PDE-IV (AID 607; active = well fitted activation curve with a large enough effect in the main read-out, with a control signal flat, not every such curve was filed as active; also: % of control where 0% means no effect)
Sequence of 3',5'-cyclic-AMP phosphodiesterase 4B (Homo sapiens) (Q07343 whole entry, looked up): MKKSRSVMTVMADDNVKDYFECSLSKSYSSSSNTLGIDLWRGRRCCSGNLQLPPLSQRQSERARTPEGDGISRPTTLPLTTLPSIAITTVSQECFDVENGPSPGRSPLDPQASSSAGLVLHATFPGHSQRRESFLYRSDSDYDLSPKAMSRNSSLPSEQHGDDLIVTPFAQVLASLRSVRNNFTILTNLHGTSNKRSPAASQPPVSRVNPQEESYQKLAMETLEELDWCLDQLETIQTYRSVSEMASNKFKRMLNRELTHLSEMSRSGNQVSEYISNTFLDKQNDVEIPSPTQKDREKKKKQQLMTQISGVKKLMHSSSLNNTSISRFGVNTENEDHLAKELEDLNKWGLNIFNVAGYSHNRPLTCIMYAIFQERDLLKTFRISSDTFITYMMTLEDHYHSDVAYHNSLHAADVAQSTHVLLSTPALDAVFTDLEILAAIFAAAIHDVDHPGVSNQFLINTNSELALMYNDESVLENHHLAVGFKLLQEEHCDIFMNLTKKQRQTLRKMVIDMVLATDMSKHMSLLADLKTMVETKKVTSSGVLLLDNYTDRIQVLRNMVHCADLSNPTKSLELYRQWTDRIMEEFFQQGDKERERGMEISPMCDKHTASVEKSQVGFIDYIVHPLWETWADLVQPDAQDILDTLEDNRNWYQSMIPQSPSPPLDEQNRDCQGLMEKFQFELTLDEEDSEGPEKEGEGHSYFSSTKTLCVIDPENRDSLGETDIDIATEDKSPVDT
Outline: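 Live HEK293 cells with a modified cyclic nucleotide-gated (CNG) channel report intracellular cAMP via membrane-potential dye fluorescence (ex 535/em 590 nm). Endogenous PDE-IV was targeted. Compounds were tested at up to 22.9 uM final; RO 20-1724 100 uM served as control.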

[4] = qHTS Assay for Lipid Storage Modulators (AID 1519; calls by dose curve; as to activity change, negative = inhibition: % is scaled to controls: 0 for no effect and ±100 for the full control effect); details: Drosophila S3 cells, BODIPY lipid droplet/cell ratio, laser cytometry, cells loaded with oleic acid; for activity change, negative = inhibition: at 25.7 µM (top of the series)
Outline: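 Cells seeded at 5,000 per well were treated with compounds over a concentration series and loaded with oleic acid (400 uM, as added). Lipid droplet fluorescence (488 nm excitation, 500-530 nm channel) was read by laser-scanning cytometry and normalized to 20 uM Triacsin C.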

[5] = target: Ubiquitin carboxyl-terminal hydrolase 1 (Homo sapiens) (UniProt O94782); assay: Inhibitors of USP1/UAF1: Pilot qHTS (AID 504865); also: nearly all actives have a fitted effect of over 35% in size; also: potency is read from the fitted curve at half-maximal effect
Sequence of Ubiquitin carboxyl-terminal hydrolase 1 (Homo sapiens) (O94782 whole entry, looked up): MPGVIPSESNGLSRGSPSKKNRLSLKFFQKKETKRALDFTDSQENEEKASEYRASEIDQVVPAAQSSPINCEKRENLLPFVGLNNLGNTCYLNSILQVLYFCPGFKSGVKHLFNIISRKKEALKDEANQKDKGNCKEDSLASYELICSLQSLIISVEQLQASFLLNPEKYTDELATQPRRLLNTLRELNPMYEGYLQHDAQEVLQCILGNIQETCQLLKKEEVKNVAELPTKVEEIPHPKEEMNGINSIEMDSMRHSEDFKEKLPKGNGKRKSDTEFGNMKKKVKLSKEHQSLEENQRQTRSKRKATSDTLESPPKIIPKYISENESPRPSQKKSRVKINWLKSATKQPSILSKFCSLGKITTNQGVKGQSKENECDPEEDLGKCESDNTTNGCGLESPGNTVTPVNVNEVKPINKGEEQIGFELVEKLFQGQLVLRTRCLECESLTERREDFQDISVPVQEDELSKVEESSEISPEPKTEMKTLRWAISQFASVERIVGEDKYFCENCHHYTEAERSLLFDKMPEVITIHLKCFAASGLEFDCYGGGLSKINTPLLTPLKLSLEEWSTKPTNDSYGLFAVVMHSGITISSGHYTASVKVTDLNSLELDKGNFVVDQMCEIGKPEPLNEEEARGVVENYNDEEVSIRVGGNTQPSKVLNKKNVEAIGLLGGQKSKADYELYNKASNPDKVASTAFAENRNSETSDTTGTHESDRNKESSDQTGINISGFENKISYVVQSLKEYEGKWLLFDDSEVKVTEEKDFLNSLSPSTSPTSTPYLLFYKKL
Outline: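 Kinetic fluorescence assay: 1nM USP1/UAF1, 15 min compound preincubation, then 150nM Ub-Rho; 480/540 nm.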

[6] = target: ATP-dependent 6-phosphofructokinase (Trypanosoma brucei brucei) (UniProt O15648); assay: qHTS Assay to Find Inhibitors of T. brucei phosphofructokinase: hit validation (AID 492961);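 also: luminescence reports ADP formed as PFK phosphorylates fructose-6-phosphate with ATP; % is scaled to controls: 0 for no effect and ±100 for the full control effect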
Sequence of ATP-dependent 6-phosphofructokinase (Trypanosoma brucei brucei) (O15648 whole entry, looked up): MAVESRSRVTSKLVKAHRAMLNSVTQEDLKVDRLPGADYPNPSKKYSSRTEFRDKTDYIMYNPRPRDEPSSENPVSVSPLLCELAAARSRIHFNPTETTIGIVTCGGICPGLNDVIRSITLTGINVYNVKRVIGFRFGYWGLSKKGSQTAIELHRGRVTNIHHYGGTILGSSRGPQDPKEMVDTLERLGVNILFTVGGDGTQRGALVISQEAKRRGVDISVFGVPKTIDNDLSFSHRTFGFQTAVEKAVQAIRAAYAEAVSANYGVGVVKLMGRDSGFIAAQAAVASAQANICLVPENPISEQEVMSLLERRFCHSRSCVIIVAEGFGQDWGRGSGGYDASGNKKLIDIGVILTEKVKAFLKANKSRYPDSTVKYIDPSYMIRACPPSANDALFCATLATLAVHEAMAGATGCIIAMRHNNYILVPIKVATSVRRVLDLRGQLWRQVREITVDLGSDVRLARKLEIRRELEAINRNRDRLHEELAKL
Outline: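 Measures ADP output of PFK (1.25 nM) at 0.1 mM ATP, 0.5 mM F6P, pH 8.0 TEA buffer with 5 mM MgCl2. No-enzyme wells define full inhibition; uninhibited enzyme wells define zero.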

[7] = target: Luciferin 4-monooxygenase (Photinus pyralis) (UniProt P08659); assay: Biochemical firefly luciferase enzyme assay for NPC (AID 624030);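 also: purified P. pyralis luciferase at 10 nM with luciferin and ATP substrate; 0% = DMSO and -100% = full luciferase inhibition by PTC124 control; nearly all actives have a fitted effect of over 70% in size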
Sequence of Luciferin 4-monooxygenase (Photinus pyralis) (P08659 whole entry, looked up): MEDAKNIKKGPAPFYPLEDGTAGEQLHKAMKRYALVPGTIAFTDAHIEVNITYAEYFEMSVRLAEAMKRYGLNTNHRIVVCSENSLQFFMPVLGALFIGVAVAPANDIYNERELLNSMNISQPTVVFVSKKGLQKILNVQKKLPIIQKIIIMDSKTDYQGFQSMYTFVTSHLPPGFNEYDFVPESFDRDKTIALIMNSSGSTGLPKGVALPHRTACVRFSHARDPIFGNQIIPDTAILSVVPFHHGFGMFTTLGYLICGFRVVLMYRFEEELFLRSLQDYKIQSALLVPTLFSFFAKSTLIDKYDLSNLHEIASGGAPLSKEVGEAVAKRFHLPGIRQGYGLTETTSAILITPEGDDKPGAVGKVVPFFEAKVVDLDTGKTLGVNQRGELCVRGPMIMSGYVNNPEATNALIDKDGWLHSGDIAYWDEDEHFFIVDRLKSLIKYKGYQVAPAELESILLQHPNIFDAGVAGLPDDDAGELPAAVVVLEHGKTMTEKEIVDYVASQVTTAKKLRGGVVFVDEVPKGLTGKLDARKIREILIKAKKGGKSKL
Outline: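 Direct inhibition of firefly luciferase enzyme (10 nM final, 50 mM Tris Acetate) assessed by luminescence within 5 minutes. Percent activity scaled between DMSO and PTC124 positive control, with concentration-effect curves classified by fit quality and response.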

[8] = tested on: 3D7; assay: qHTS profiling for inhibitors of Plasmodium falciparum proliferation (AID 504749); also: nearly all actives have a fitted effect of over 60% in size; also: potency is read from the fitted curve at half-maximal effect;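 as to activity, negative = inhibition: 0% = DMSO vehicle and full inhibition = artemisinin control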; details: P. falciparum in erythrocytes, SYBR Green DNA, 72 h; series mostly up to 12.8 µM
Outline: (§1)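 Infected RBCs, 0.3% parasitemia/2.5% Hct final; cpd 72 h, 37 C, 5% CO2; lysis buffer with saponin/triton/SYBR Green I, o/n RT dark; FI 485/535; norm. to artemisinin (0.29 uM) and DMSO.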

[9] = tested on: CP305; assay: as above; details: P. falciparum in erythrocytes, SYBR Green DNA, 72 h; series mostly up to 12.8 µM
Outline: as §1

[10] = tested on: PC49; assay: as above; details: P. falciparum in erythrocytes, SYBR Green DNA, 72 h; series mostly up to 12.8 µM
Outline: as §1

[11] = as above; details: P. falciparum in erythrocytes, SYBR Green DNA, 72 h; for activity, negative = inhibition: at 12.8 µM (top of the series)
Outline: as §1

[12] = tested on: CP217; assay: as above; details: P. falciparum in erythrocytes, SYBR Green DNA, 72 h; series mostly up to 12.8 µM
Outline: as §1

[13] = tested on: CP329; assay: as above; details: P. falciparum in erythrocytes, SYBR Green DNA, 72 h; series mostly up to 12.8 µM
Outline: as §1

[14] = tested on: DIV30; assay: as above; details: P. falciparum in erythrocytes, SYBR Green DNA, 72 h; series mostly up to 12.8 µM
Outline: as §1

[15] = tested on: FAB9; assay: as above; details: P. falciparum in erythrocytes, SYBR Green DNA, 72 h; series mostly up to 12.8 µM
Outline: as §1

[16] = tested on: C2A; assay: as above; details: P. falciparum in erythrocytes, SYBR Green DNA, 72 h; series mostly up to 12.8 µM
Outline: as §1

[17] = tested on: CP238; assay: as above; details: P. falciparum in erythrocytes, SYBR Green DNA, 72 h; series mostly up to 12.8 µM
Outline: as §1

[18] = tested on: CP262; assay: as above; details: P. falciparum in erythrocytes, SYBR Green DNA, 72 h; series mostly up to 12.8 µM
Outline: as §1

[19] = tested on: CP269; assay: as above; details: P. falciparum in erythrocytes, SYBR Green DNA, 72 h; series mostly up to 12.8 µM
Outline: as §1

[20] = tested on: CP325; assay: as above; details: P. falciparum in erythrocytes, SYBR Green DNA, 72 h; series mostly up to 12.8 µM
Outline: as §1

[21] = measured here: cell count channel max response
[22] = measured here: lipid channel max response

NC[C@@H]1O[C@H](O[C@@H]2[C@H](O[C@@H]3O[C@H](CO)[C@@H](COC[C@H]4O[C@@H](CN)[C@@H](O)[C@@H](O)[C@@H]4N)[C@@H]3O)[C@@H](O)[C@@H](N)C[C@H]2N)[C@@H](N)[C@H](O)[C@@H]1O
2.23%: max response [4, 22]
inactive: outcome [1] | Potency [2] | outcome [3] | activity change, negative = inhibition [4] -1.17% | Potency [5]
1.11%: max response [4, 21]

O=C(O)[C@@H]1[C@@H]2C[C@H]3c4[nH]c5ccccc5c4CCN3C[C@@H]2CC[C@@H]1O
active: Potency [5] 28.2 µM
-6.11%: max response [4, 22]
-6.3%: max response [4, 21]
inactive: outcome [1] | Potency [2] | outcome [3] | activity change, negative = inhibition [4] 0.95% | outcome [6] | Potency [7] | Potency [8] | Potency [9] | Potency [10]

C[C@@H]1C[C@H](OC(=O)[C@@H](O)c2ccccc2)CC(C)(C)N1C
-2.86%: max response [4, 21]
-7.41%: max response [4, 22]
inactive: outcome [1] | Potency [2] | outcome [3] | activity change, negative = inhibition [4] -2.91% | Potency [7]

CC1(C)O[C@H]2C[C@@H]3[C@H]4CCC5=CC(=O)CC[C@@]5(C)[C@]4(F)[C@@H](O)C[C@@]3(C)[C@@]2(C(=O)CCl)O1
-17.1%: max response [4, 22]
active: Potency ([11]; parasite line B) 1.58 µM | Potency [8] 3.98 µM | Potency [12] 2.24 µM | Potency [14] 5.73 µM
inactive: outcome [1] | Potency [2] | outcome [3] | activity change, negative = inhibition [4] -3.97% | outcome [6] | Potency [7] | Potency [13] | Potency [15] | Potency [10]
-11.4%: max response [4, 21]

OC[C@@H](O)CN1CCN(c2ccccc2)CC1
inactive: outcome [1] | Potency [2] | outcome [3] | activity change, negative = inhibition [4] 0.251% | Potency [5]
-7.93%: max response [4, 22]
-9.92%: max response [4, 21]

C=Cc1c(C)c2cc3nc(cc4[nH]c(cc5nc(cc1[nH]2)C(C)=C5CCC(=O)O)c(CCC(=O)OC)c4C)[C@@]1(C)C3=CC=C(C(=O)OC)[C@H]1C(=O)OC (tested in a mixture with another compound)
inactive: outcome [3] | activity change, negative = inhibition [4] 1.23% | outcome [6] | Potency [7] | Potency [18] | Potency [19] | Potency [9] | Potency [20] | Potency [13] | Potency [14]
active: Potency [2] 0.316 µM [activator] | Potency ([11]; parasite line A) 10 µM | Potency ([11]; parasite line B) 5.62 µM | Potency [8] 3.55 µM | Potency [16] 14.1 µM | Potency [12] 10 µM | Potency [17] 11.2 µM | Potency [10] 5.01 µM
2.29%: max response [4, 22]
3.74%: max response [4, 21]

CO[C@]1(NC(=O)[C@H](C(=O)O)c2ccc(O)cc2)C(=O)N2C(C(=O)O)=C(CSc3nnnn3C)CO[C@H]21
-7.15%: max response [4, 21]
inactive: outcome [1] | Potency [2] | activity change, negative = inhibition [4] -4% | outcome [6] | Potency [5] | Potency [7] | activity, negative = inhibition ([11]; parasite line A) 8.42% | activity, negative = inhibition ([11]; parasite line B) 2.41% | Potency [8] | Potency [16] | Potency [12] | Potency [17] | Potency [18] | Potency [19] | Potency [9] | Potency [20] | Potency [13] | Potency [14] | Potency [15] | Potency [10]
-8.95%: max response [4, 22]

CC(=O)CC(=O)[C@@]1(O)CC[C@@H]2[C@@H]3C=C(C)C4=CC(=O)CC[C@@H]4[C@H]3CC[C@]21C
inactive: outcome [1] | Potency [2] | outcome [3] | activity change, negative = inhibition [4] -4.61%
-16.2%: max response [4, 21]
-21%: max response [4, 22]

C[C@@H](Cc1cccc(C(F)(F)F)c1)NCCOC(=O)c1ccccc1
-19.2%: max response [4, 21]
inactive: outcome [1] | Potency [2] | activity change, negative = inhibition [4] -1.81% | Potency [5]
-18.4%: max response [4, 22]

C[C@@]12C=CC(=O)C=C1CC[C@H]1[C@H]3CC[C@](O)(C(=O)CO)[C@]3(C)CC(=O)[C@@H]12
0.532%: max response [4, 21]
0.96%: max response [4, 22]
inactive: outcome [1] | Potency [2] | outcome [3] | activity change, negative = inhibition [4] -0.593%

Cc1nccn1C[C@@H]1CCc2c(c3ccccc3n2C)C1=O
-16.3%: max response [4, 22]
-10%: max response [4, 21]
inactive: outcome [1] | Potency [2] | outcome [3] | activity change, negative = inhibition [4] -8.25% | Potency [5] | Potency [7]

Cc1onc(-c2c(F)cccc2Cl)c1C(=O)N[C@H]1C(=O)N2[C@H]1SC(C)(C)[C@H]2C(=O)O
-8.13%: max response [4, 21]
inactive: outcome [1] | Potency [2] | outcome [3] | activity change, negative = inhibition [4] -2.99% | Potency [5]
-7.5%: max response [4, 22]

Nc1ncnc2c1ncn2[C@@H]1O[C@H](COP(=O)(O)O)[C@@H](O)[C@@H]1O
inactive: Potency [2] | outcome [3] | activity change, negative = inhibition [4] -0.35%
-10.8%: max response [4, 22]
-10.2%: max response [4, 21]

CCN(CC)[C@@H](C)CN1c2ccccc2Sc2ccccc21
inactive: outcome [1] | Potency [2] | outcome [3] | activity change, negative = inhibition [4] 0.633% | outcome [6] | Potency [5] | Potency [7] | activity, negative = inhibition ([11]; parasite line B) -12.9% | Potency [16] | Potency [17] | Potency [18] | Potency [19] | Potency [9] | Potency [20] | Potency [13] | Potency [14] | Potency [15] | Potency [10]
-2.65%: max response [4, 22]
-2.62%: max response [4, 21]

CC=C(/C(=C/C)c1ccc(O)cc1)c1ccc(O)cc1
-18.3%: max response [4, 22]
-14.6%: max response [4, 21]
inactive: outcome [1] | Potency [2] | outcome [3] | activity change, negative = inhibition [4] -3.26% | outcome [6] | Potency [7] | activity, negative = inhibition ([11]; parasite line A) -1.05% | activity, negative = inhibition ([11]; parasite line B) -9.06% | Potency [8] | Potency [16] | Potency [12] | Potency [17] | Potency [18] | Potency [19] | Potency [9] | Potency [20] | Potency [13] | Potency [14] | Potency [15] | Potency [10]

Nc1c(O)cccc1C(=O)C[C@@H](N)C(=O)O
inactive: outcome [1] | Potency [2] | outcome [3] | activity change, negative = inhibition [4] -1.89%
-4.16%: max response [4, 21]
-9.91%: max response [4, 22]

O[C@@](CCN1CCCCC1)(c1ccccc1)[C@@H]1C[C@H]2C=C[C@@H]1C2
-4.18%: max response [4, 21]
-2.67%: max response [4, 22]
inactive: outcome [1] | Potency [2] | activity change, negative = inhibition [4] 1.83% | Potency [5]
